# Results reported in PubChem BioAssay (Tox21).
# Inconclusive results are not listed. Values without a mark were called inactive. The source made the active and inactive calls. Calls come from the whole dose curve; as a rule, active = well fitted inhibition curve with a large enough effect in the repeat runs; inconclusive = weak or mixed curves, or effect the other way; inactive = no such curve, though single readings can be large or run the other way.
# Biological target: Nuclear receptor subfamily 1 group I member 3 (Homo sapiens) (UniProt Q14994)
# Assay: qHTS assay to identify small molecule antagonists of the constitutive androstane receptor (CAR) signaling pathway (AID 1224838);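 note: HepG2 cells stably expressing hCAR with CYP2B6 luciferase reporter stimulated by CITCO; nearly all actives have a fitted effect of over 40% in size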
# Conditions: HepG2-CYP2B6-hCAR luciferase, CITCO-stimulated, 24 h; series mostly up to 92.4 µM; activity, negative = inhibition: at the top concentration
# Description: U.S. Tox21 Program National Center for Advancing Translational Sciences [NCATS] NIH Chemical Genomics Center [NCGC] U.S. Environmental Protection Agency [EPA] National Institutes of Environmental Health Sciences [NIEHS] National Toxicology Program [NTP] U.S. Food and Drug Administration [FDA] Tox21 Assay Overview: The constitutive androstane receptor (CAR) is a nuclear receptor which regulates multiple drug metabolizing enzymes (DMEs) and transporters. Activating CAR will generally increase the transcription and subsequent translation of CYP2B6 and CYP3A4. These two DMEs represent about 50% of the drug metabolizing potential in the body. When CAR is deactivated, the metabolizing potential in the body will decrease, subsequently increasing the toxicity in the body or lowering the therapeutic potential of a pro-drug. Recently, there have also been studies performed indicating CARs role in energy metabolism and cancer therapy. Therefore, inhibiting CARs activity could have a potential effect on diabetes and cancer. Identifying environmental toxins and compounds which modulate CAR, through the use of the Tox21 10K compound collection, will be an important step in determining the toxicity and potential therapeutic effects these factors will have on the human body.
# Tox21 Assay Protocol Summary: A double-stable (hCAR and CYP2B6-2.2kb) transfected cell line, derived from human hepatoma (HepG2) cells, was utilized for the duration of the quantitative high-throughput screens. The HepG2-CYP2B6-hCAR cells suspended in DMEM culture medium supplemented with 10% FBS, 5 ug/mL blasticidin, 0.5 mg/mL geneticin, 100 U/mL penicillin and 100 ug/mL streptomycin were dispensed at 2500 cells/4 uL/well in 1536-well white solid bottom plates using a Multidrop Combi. After the assay plates were incubated at 37 C/5% CO2 for 4 hrs, 23 nL of compounds at 15 concentrations (from 5-48 columns) or positive control (from 1 to 4 columns) were transferred to the assay plates using a Pintool station. One uL of CITCO, was added using a Flying Reagent Dispenser to generate a final concentration of 50 nM CITCO inside each well. After a 24 hr incubation period at 37 C/5% CO2, four uL of ONE-Glo reagent was added into the assay plates using a Flying Reagent Dispenser. After a 30 min incubation period at room temperature, the luminescence intensity in the assay plates was measured using a ViewLux plate reader.
# % is set by controls: 0 for no effect and ±100 for the full control effect; potency is the fitted concentration of half-maximal effect.
# Sequence of Nuclear receptor subfamily 1 group I member 3 (Homo sapiens) (Q14994 whole entry, looked up): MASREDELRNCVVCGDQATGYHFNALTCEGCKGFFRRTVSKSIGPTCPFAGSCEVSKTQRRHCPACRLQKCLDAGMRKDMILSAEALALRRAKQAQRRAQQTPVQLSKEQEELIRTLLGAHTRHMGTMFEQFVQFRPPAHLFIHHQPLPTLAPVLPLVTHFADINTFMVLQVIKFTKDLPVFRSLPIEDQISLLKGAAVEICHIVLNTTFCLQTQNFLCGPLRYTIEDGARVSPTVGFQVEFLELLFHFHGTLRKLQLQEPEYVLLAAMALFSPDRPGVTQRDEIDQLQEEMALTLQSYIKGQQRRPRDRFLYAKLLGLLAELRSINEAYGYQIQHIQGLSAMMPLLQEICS
SMILES,"activity, negative = inhibition",Potency
CC(C)O,0.484%,–
Cc1ccccc1C(=O)Nc1ccc(C(=O)N2CCCC(O)c3cc(Cl)ccc32)c(C)c1 (stereo not given),-5.11% [at 42.5 µM],–
COC(=O)/C=C(/C)N,16.7% [at 42.5 µM],–
CCCc1c2oc(C(=O)O)cc(=O)c2cc2c(=O)cc(C(=O)O)n(CC)c12,-0.751% [at 42.5 µM],–
COC(=O)c1ccc(OC)cc1,-1.42%,–
CCCC1CCC(=O)O1 (stereo not given),8.54%,–
CCCCCCCCCCCCOCCOS(=O)(=O)O,3.45%,–
CC1CN(c2ccccc2)NC1=O (stereo not given),128%,–
Cc1c(N)cccc1N,72.2%,–
O=C1CCCCCCCCCCC(=O)OCCO1,-3.94%,–
CCN(CC)CCNC(=O)COc1ccc(Cl)cc1,7.5% [at 42.5 µM],–
OCc1c2ccccc2cc2ccccc12,46.7%,–
NC/C=C/C(=O)O,6.79% [at 42.5 µM],–
CC(C)NCC(O)COc1ccc(CCOCC2CC2)cc1 (stereo not given),17.6% [at 42.5 µM],–
O=c1oc2c(O)c(O)cc3c(=O)oc4c(O)c(O)cc1c4c23,7.54% [at 19 µM],–
CCCCCCCCCC/C=C/C#N,-5.54%,–
CCN(O)CC,1.51%,–
CCCS(=O)c1ccc2nc(NC(=O)OC)[nH]c2c1 (stereo not given),62.4% [at 42.5 µM],–
CCOc1ccccc1N,-58.7%,–
CC(C)Nc1nc(N)nc(Cl)n1,7.85%,–

SMILES,"activity, negative = inhibition",Potency
CCCNC(C)(C)COC(=O)c1ccccc1,-16.1% [at 42.5 µM],–
CC(CNC1CCCCC1)OC(=O)c1ccccc1 (stereo not given),-1.19% [at 42.5 µM],–
O=C(O)[C@@H]1CSCN1,-22.2% [at 42.5 µM],–
FC(F)(F)c1ccccc1,-6.26%,–
CCCCCCC,-11.7%,–
CCCCC(CC)COC(=O)COc1cc(Cl)c(Cl)cc1Cl (stereo not given),17.3%,–
CN1CCC[C@@H]1Cc1c[nH]c2ccc(CCS(=O)(=O)c3ccccc3)cc12,8.12% [at 42.5 µM],–
C[C@@H]1CN(c2c(F)c(F)c3c(=O)c(C(=O)O)cn(C4CC4)c3c2F)C[C@H](C)N1,14.9% [at 19 µM],–
NS(=O)(=O)c1cc(-c2nn[nH]n2)c(NCc2cccs2)cc1Cl,–,23.7 µM (active)
COc1ccccc1N1CCN(CCCNc2cc(=O)n(C)c(=O)n2C)CC1,-3.93% [at 42.5 µM],–
O=C(O)c1ccccc1Nc1cc(Cl)ccc1C(=O)O,-20% [at 19 µM],–
CN(CCCN1c2ccccc2CCc2ccccc21)CC(=O)c1ccc(Cl)cc1,110% [at 42.5 µM],–
NC(=O)NS(=O)(=O)c1ccc(Cl)cc1,-3.01% [at 42.5 µM],–
CC1(C)O[C@@H]2C[C@H]3[C@@H]4CCC5=CC(=O)CC[C@]5(C)[C@@]4(F)[C@@H](O)C[C@]3(C)[C@]2(C(=O)CCl)O1,1.93% [at 42.5 µM],–
CN1CCN(C2=Nc3cc(F)ccc3Cc3ccccc32)CC1,-3.12% [at 42.5 µM],–
COc1cc2c(cc1N)oc1ccccc12,239%,–
CCOc1ccc(NC(N)=O)cc1,0.776%,–
CCC/C=C/CO,12.3%,–
O=C1Nc2ccc([N+](=O)[O-])cc2C1=O,-9.92%,–
CC1(O)CSC(C)(O)CS1 (stereo not given),-11.6%,–
